We go through 20 compounds from PubChem BioAssay.

A short description of assay [1]: antimalarial activity against Dd2 strain (AID 2302;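 active means growth inhibition above 50% at the single 2 µM test dose, taken to imply half-maximal potency below 2 µM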;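 further: 0% = DMSO untreated growth and 100% = chloroquine plus artemisinin killed control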). The settings on record: P. falciparum Dd2 in RBCs, LDH growth readout, 72 h; at 2 µM; hits give high values.
Assay [2] in a line: HepG2 cytotoxicity, primary screen, cytotoxicity control for P. falciparum antimalarial project, cell-based, ATP luminescence (AID 2303;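 active means inhibition above 50%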;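 further: 0% = DMSO wells and 100% = digitonin-killed cells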). The settings on record: HepG2 viability, 24-48 h, at 10 µM, hits give high values.
Assay [3] concerns the target L-lactate dehydrogenase (Plasmodium falciparum (isolate CDC / Honduras)) (UniProt Q27743). The assay is described as follows: PfLDH activity inhibition – cell lysate, 3D7 strain, counter-screen for P. falciparum growth inhibition project (AID 2304).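 Further: 0% = vehicle and 100% = reference inhibitor.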 The conditions noted are these: P. falciparum 3D7 crude extract, LDH APAD/NBT absorbance; at 2 µM; hits give high values. In general terms: Counterscreens check selectivity or assay interference.

A short description of assay [4]: inhibition of 3D7 malaria parasite growth – strain 3D7 (AID 2306).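 Further: 0% = DMSO wells and 100% = chloroquine plus artemisinin control wells.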 The settings on record: P. falciparum 3D7 erythrocytic growth, LDH absorbance, 72 h; at 2 µM; hits give high values.
In assay [5] the target is Calcium-dependent protein kinase 1 (Plasmodium falciparum (isolate 3D7)) (UniProt P62344). Put plainly: PfCDPK1 kinase inhibitors, biochemical, TCAMS library (AID 1159585; cut-off not given, nearly all actives have IC50 up to about 0.98 µM;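 further: inhibitors leave more ATP so luminescence rises with inhibition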). The settings on record: recombinant PfCDPK1, Kinase-Glo ATP depletion luminescence. In general terms: Kinase-Glo reads ATP consumption through a luciferase reaction.
In assay [6] the target is Plasmodium falciparum protein kinase 6 (PK6, PF3D7_1337100) (UniProt Q8IDW1). The assay is described as follows: PfPK6 kinase inhibitors, biochemical, TCAMS library (AID 1159586). The conditions noted are these: recombinant PfPK6, Kinase-Glo ATP depletion luminescence.
Assay [7] addresses Protein kinase 7 (PK7), Plasmodium falciparum 3D7 (PF3D7_0213400) (UniProt Q7YTF7). The assay is described as follows: inhibition of Plasmodium PK7 catalytic activity – biochemical, TCAMS antimalarial set, Kinase-Glo luminescence (AID 1159587). The conditions noted are these: recombinant PfPK7, Kinase-Glo ATP depletion luminescence.
For assay [8], the target named is Calcium-dependent protein kinase 4 (Plasmodium falciparum (isolate 3D7)) (UniProt Q8IBS5). The assay is described as follows: PfCDPK4 kinase inhibitors, biochemical, TCAMS library (AID 1159588; cut-off not given, nearly all actives have IC50 up to about 0.91 µM). The conditions noted are these: recombinant PfCDPK4, Kinase-Glo ATP depletion luminescence.

Values without a mark were called inactive. For some of these results: Results with a measured potency or affinity are listed apart. Calls of active or inactive are those of the source. Unless noted, how the calls were made is not given here.

Chain of Plasmodium falciparum protein kinase 6 (PK6, PF3D7_1337100) (Q8IDW1 1-305): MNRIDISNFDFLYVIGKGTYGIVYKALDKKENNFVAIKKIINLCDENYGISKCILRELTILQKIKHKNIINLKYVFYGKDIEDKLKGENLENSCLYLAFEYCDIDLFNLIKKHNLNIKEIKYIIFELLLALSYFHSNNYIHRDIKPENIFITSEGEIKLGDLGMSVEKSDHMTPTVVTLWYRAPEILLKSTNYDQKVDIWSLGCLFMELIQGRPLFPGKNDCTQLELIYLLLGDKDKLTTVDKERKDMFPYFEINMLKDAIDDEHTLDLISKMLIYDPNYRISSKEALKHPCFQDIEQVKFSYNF
Chain of Calcium-dependent protein kinase 1 (Plasmodium falciparum (isolate 3D7)) (P62344 whole entry, looked up): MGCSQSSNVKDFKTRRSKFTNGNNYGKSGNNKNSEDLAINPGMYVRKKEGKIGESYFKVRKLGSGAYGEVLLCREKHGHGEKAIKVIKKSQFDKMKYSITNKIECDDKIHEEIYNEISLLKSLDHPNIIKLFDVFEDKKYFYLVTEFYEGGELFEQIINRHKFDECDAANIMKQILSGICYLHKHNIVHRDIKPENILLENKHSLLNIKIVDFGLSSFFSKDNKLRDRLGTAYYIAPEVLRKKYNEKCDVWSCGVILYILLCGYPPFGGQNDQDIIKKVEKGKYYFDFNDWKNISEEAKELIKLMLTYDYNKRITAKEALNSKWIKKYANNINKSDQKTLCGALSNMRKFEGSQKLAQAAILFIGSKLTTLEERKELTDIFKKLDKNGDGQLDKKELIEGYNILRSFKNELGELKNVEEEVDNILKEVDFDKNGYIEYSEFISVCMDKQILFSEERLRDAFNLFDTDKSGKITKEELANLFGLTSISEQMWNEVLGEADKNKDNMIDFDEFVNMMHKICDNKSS
Chain of Protein kinase 7 (PK7), Plasmodium falciparum 3D7 (PF3D7_0213400) (Q7YTF7 1-343): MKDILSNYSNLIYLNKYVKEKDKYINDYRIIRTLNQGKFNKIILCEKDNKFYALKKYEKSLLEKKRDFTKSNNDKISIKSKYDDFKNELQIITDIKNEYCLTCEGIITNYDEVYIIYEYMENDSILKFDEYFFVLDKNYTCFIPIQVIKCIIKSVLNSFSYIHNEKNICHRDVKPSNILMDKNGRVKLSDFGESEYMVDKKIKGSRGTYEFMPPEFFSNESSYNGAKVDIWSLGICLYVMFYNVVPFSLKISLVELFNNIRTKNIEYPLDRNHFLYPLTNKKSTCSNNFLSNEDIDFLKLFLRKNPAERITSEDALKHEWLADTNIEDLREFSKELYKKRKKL
Chain of L-lactate dehydrogenase (Plasmodium falciparum (isolate CDC / Honduras)) (Q27743 whole entry, looked up): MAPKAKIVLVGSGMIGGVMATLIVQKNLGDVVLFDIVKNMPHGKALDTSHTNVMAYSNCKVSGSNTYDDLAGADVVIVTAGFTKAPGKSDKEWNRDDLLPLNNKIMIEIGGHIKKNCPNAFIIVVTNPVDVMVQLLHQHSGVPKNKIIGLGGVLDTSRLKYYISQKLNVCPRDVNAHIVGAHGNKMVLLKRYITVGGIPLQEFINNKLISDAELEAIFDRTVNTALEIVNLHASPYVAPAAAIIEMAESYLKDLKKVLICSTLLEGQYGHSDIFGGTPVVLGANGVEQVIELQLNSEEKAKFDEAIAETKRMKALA
Chain of Calcium-dependent protein kinase 4 (Plasmodium falciparum (isolate 3D7)) (Q8IBS5 whole entry, looked up): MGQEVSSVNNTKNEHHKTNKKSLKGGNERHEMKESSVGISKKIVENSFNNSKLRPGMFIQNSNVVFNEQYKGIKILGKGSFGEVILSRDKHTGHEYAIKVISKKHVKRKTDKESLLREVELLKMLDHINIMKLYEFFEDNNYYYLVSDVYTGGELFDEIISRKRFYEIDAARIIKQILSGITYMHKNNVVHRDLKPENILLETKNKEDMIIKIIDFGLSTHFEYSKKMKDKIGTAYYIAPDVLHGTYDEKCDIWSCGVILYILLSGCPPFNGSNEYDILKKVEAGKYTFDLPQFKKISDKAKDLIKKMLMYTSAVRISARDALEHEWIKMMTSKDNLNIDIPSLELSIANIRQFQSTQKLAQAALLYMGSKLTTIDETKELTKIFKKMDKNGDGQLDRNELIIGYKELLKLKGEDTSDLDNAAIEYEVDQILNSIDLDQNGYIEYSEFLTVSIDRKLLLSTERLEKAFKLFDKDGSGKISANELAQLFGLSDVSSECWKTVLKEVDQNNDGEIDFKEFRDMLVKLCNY

Broadly, the inhibition is the change of the read-out against control, counted positive when it falls. `CCCCCCCC1=NN2C(=N)C(=Cc3cc(Br)c(OCc4ccc(F)cc4)c(OCC)c3)C(=O)N=C2S1`: the figures for the growth inhibition in assay [1] and in assay [4] were -6% and 95% (active), respectively. The inhibition in assay [2] is 4%; in assay [3] it was 0%. In addition, the result in assay [5], in assay [6], in assay [7] and in assay [8] was inactive.

As to `O=C(NC1CCCCC1)C1CCCN(C(=O)c2ccc(O)c(-c3ccc(Cl)c(Cl)c3)c2)C1` (stereo not given), the growth inhibition in assay [1] was 42%; in assay [4], 89% (active). Moreover, the inhibition is 22% in assay [2] and 0% in assay [3]. Besides, the outcome in assay [5], in assay [6], in assay [7] and in assay [8] was inactive.

As for `CNc1ccc(CNCc2cccc(-c3ccc(-c4nc5ccc(C(F)(F)F)cc5[nH]4)cc3)c2)cc1`, the growth inhibition in assay [1] was 100% (active); in assay [4] it was 101% (active). For the same compound, the inhibition in assay [2] was 21%; in assay [3], 0%. Further, the outcome in assay [5], in assay [6], in assay [7] and in assay [8] was inactive.

Consider `COc1cc(NC(=O)/C=C/c2ccccc2OC(F)(F)F)cc(OCCN2CCN(CCN3CCOCC3)CC2)c1`, for which the growth inhibition in assay [1] is 25%; in assay [4] it was 98% (active). The inhibition in assay [2] is 20%; in assay [3], -1%. Besides, the outcome in assay [5], in assay [6], in assay [7] and in assay [8] was inactive.

Take `O=C(Nc1ccc(Cl)c(Cl)c1)Nc1cc(C(F)(F)F)ccc1Cl`: the values for the growth inhibition in assay [1] and in assay [4] were 85% (active) and 101% (active), respectively. Further, the results for the inhibition in assay [2] and in assay [3] were -1% and -4%, respectively. The result in assay [5], in assay [6], in assay [7] and in assay [8] was inactive.

As to `COc1cc(C)nc2ccc(NC(=O)c3cc([N+](=O)[O-])cc([N+](=O)[O-])c3)cc12`, the growth inhibition is 94% (active) in assay [1] and 102% (active) in assay [4]. For the same compound, the inhibition was -2% in assay [2] and 2% in assay [3]. Moreover, the outcome in assay [5], in assay [6], in assay [7] and in assay [8] was inactive.

Turning to `CN(C)C(CNC(=O)c1cc(-c2ccncc2)c(-c2ccc(NC(=O)Nc3cccc(F)c3)cc2)o1)c1ccccc1` (stereo not given), the growth inhibition was 99% (active) in assay [1] and 100% (active) in assay [4]. In addition, the inhibition in assay [2] was 11%; in assay [3], 3%. Further, the outcome in assay [5], in assay [6], in assay [7] and in assay [8] was inactive.

Regarding `Cc1nnc2sc(-c3cccc(NC(=O)c4ccc(N5CCCCC5)c([N+](=O)[O-])c4)c3)nn12`, the growth inhibition in assay [1] is 20%; in assay [4], 87% (active). Further, the inhibition in assay [2] was 3%; in assay [3], -3%. Further, the outcome in assay [5], in assay [6], in assay [7] and in assay [8] was inactive.

As for `COc1ccc2nccc(N(C)CC3(O)CCC(NCc4ccc5c(n4)NC(=O)CS5)CC3)c2n1` (stereo not given), the growth inhibition in assay [1] was 23%; in assay [4] it was 98% (active). Besides, the inhibition in assay [2] was 1%; in assay [3] it was -1%. In addition, the outcome in assay [5], in assay [6], in assay [7] and in assay [8] was inactive.

As for `CN1CCC(N(Cc2ccc(-c3cnc(NCc4ccccc4)nc3)cc2)S(=O)(=O)c2ccccc2)CC1`, the growth inhibition in assay [1] is 10%; in assay [4] it was 102% (active). Further, the results for the inhibition in assay [2] and in assay [3] were 48% and 1%, respectively. Moreover, the outcome in assay [5], in assay [6], in assay [7] and in assay [8] was inactive.

`c1ccc2c(NCCCCCCNc3ccnc4ccccc34)ccnc2c1`: the results for the growth inhibition in assay [1] and in assay [4] were 12% and 100% (active), respectively. For the same compound, the results for the inhibition in assay [2] and in assay [3] were 43% and 5%, respectively. The result in assay [5], in assay [6], in assay [7] and in assay [8] was inactive.

As for `O=C(Nc1cc(C(F)(F)F)ccc1-n1cncn1)C1(c2ccccc2)CC1`, the growth inhibition in assay [1] and in assay [4] was 100% (active) each time. In addition, the inhibition is 11% in assay [2] and 3% in assay [3]. Further, the result in assay [5], in assay [6], in assay [7] and in assay [8] was inactive.

Consider `Cc1ccc2cc(NCCCCCCCCON3C(N)=NC(N)=NC34CCCCC4)ccc2n1`, for which the growth inhibition in assay [1] was 80% (active); in assay [4] it was 92% (active). Also, the inhibition in assay [2] is 15%; in assay [3], 3%. Moreover, the outcome in assay [5], in assay [6], in assay [7] and in assay [8] was inactive.

Consider `CS(=O)(=O)Nc1ccc2[nH]cc(C3CCN(CCCCCNC(=O)/C=C/c4ccc(Cl)c(Cl)c4)CC3)c2c1`, for which the growth inhibition is 0% in assay [1] and 101% (active) in assay [4]. For the same compound, the inhibition in assay [2] is 1%; in assay [3], 5%. Also, the outcome in assay [5], in assay [6], in assay [7] and in assay [8] was inactive.

With `COc1cc(NCC(C)CNCc2cn(Cc3ccccc3)c3ccccc23)nc2ccccc12` (stereo not given), the growth inhibition is 55% (active) in assay [1] and 90% (active) in assay [4]. In addition, the inhibition in assay [2] is 21%; in assay [3] it was -6%. The result in assay [5], in assay [6], in assay [7] and in assay [8] was inactive.

As for `CN(C)CCNC(=O)c1cccc(-c2cnc3ccc(NCc4ccc(Cl)c(Cl)c4)nn23)c1`, the growth inhibition in assay [1] was 53% (active); in assay [4] it was 100% (active). In addition, the inhibition is 31% in assay [2] and -2% in assay [3]. Further, the outcome in assay [5], in assay [6], in assay [7] and in assay [8] was inactive.

For `O=C(NCc1cccc2ccccc12)C1CCCN(C(=O)c2ccc(O)c(-c3ccc(Cl)c(Cl)c3)c2)C1` (stereo not given), the values for the growth inhibition in assay [1] and in assay [4] were 23% and 92% (active), respectively. In addition, the inhibition is 1% in assay [2] and -5% in assay [3]. Besides, the outcome in assay [5], in assay [6], in assay [7] and in assay [8] was inactive.

Regarding `COc1cccc2cc(C(=O)N[C@@H](CC(C)C)C(=O)N[C@H](/C=N/NC(=O)Cc3cccnc3)CCc3ccccc3)oc12`, the growth inhibition in assay [1] was 54% (active); in assay [4], 82% (active). For the same compound, the inhibition in assay [2] is 6%; in assay [3], 2%. The result in assay [5], in assay [6], in assay [7] and in assay [8] was inactive.

As to `CN(C)CCN(C)Cc1cccc(-c2cccc(NC(=O)c3cccc(C#N)c3)c2)c1`, the growth inhibition in assay [1] was 10%; in assay [4], 92% (active). In addition, the inhibition was -4% in assay [2] and -1% in assay [3]. The outcome in assay [5], in assay [6], in assay [7] and in assay [8] was inactive.

Consider `CCCCCCNC(=O)C(N)CCCC(N)C(=O)NCCCCCC` (stereo not given), for which the values for the growth inhibition in assay [1] and in assay [4] were -5% and 99% (active), respectively. Also, the inhibition in assay [2] and in assay [3] was -2% in each case. The result in assay [5], in assay [6], in assay [7] and in assay [8] was inactive.
